Assay outcomes from PubChem BioAssay.
BAZ2B inh = qHTS Assay for Inhibitors of BAZ2B. 4.4% of 360,000 active. AlphaScreen BAZ2B-H3K14Ac peptide displacement. Potency, µM (series often up to 114 µM), most hits filed as inhibitors. Bromodomain adjacent to zinc finger domain protein 2B (Homo sapiens), Q9UIF8. AID 504333, 2011; also: nearly all actives have a fitted effect of over 60% in size
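Compounds, titrated to a top concentration of 110 uM, were incubated 30 min at room temperature with preformed BAZ2B/acetyl-K14 H3 peptide complex (50 nM each). Proximity signal was measured by AlphaScreen after 20 min with beads.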
HP1b chromo inh = HTS for Inhibitors of HP1-beta Chromodomain Interactions with Methylated Histone Tails | Chromobox protein homolog 1 (Homo sapiens), P83916 | AlphaScreen HP1-beta / biotin-H3K9me3 peptide binding | Potency, µM (titrated, usually from 114 µM), most hits filed as inhibitors | 0.56% of 390,000 active | AID 540317, 2011; also: nearly all actives have a fitted effect of over 70% in size
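HP1-beta protein (50 nM final) preincubated 30 min at room temperature with biotinylated H3(1-18)K9me3 peptide (50 nM) in PBS pH 7.4, 0.01% Tween-20, then compound added for 30 min. AlphaScreen streptavidin donor/nickel chelate acceptor beads (10 ug/mL final), 30 min dark, luminescence read.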
JMJD2A Tudor = qHTS Assay for Inhibitors of JMJD2A-Tudor Domain; Lysine-specific demethylase 4A (Homo sapiens), O75164; AlphaScreen JMJD2A-Tudor / H3K4me3 peptide binding; Potency, µM (titrated, usually from 114 µM), actives largely listed as inhibitors; 4.4% of 390,000 active; AID 504339, 2011; also: nearly all actives have a fitted effect of over 50% in size
L3MBTL1 block = qHTS Assay for the Inhibitors of L3MBTL1 | AID 485360, 2010 | Lethal(3)malignant brain tumor-like protein 1 (Homo sapiens), Q9Y468 | Potency, µM (top dose mostly 57.1 µM), most hits filed as inhibitors | 0.66% of 230,000 active | AlphaScreen L3MBTL1–H3K9me1 peptide binding; also: nearly all actives have a fitted effect of over 60% in size
Target sequence (Q9Y468 whole entry, looked up): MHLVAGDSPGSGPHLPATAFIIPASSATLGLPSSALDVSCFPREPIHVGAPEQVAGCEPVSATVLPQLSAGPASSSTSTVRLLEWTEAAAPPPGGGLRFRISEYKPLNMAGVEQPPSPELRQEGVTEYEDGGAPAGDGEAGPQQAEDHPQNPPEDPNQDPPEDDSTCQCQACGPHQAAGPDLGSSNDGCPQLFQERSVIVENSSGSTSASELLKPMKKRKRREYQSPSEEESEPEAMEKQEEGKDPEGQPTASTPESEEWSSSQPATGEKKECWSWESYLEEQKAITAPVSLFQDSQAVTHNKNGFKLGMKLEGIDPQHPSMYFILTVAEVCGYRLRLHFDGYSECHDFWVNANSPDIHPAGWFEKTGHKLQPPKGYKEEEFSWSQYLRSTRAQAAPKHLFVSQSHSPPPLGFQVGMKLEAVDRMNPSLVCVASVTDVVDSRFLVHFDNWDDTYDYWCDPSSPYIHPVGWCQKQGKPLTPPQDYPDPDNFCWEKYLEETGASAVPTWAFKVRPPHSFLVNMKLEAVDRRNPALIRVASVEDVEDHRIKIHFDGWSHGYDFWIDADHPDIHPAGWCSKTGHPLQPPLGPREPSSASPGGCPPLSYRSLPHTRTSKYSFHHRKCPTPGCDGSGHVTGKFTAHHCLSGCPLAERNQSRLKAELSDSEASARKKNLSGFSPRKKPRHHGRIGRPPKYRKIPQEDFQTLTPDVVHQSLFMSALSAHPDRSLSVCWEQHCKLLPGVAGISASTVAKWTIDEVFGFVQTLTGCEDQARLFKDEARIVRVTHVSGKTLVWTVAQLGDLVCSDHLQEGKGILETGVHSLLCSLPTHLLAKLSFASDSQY
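Displacement of a biotinylated histone H3(1-15) peptide monomethylated at Lys9 (75 nM) from L3MBTL1 (50 nM) was measured by AlphaScreen after a 30 min room-temperature compound incubation; cefsulodin titration served as intraplate control.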
G9a inh = qHTS Assay for Inhibitors of Histone Lysine Methyltransferase G9a; Potency, µM (highest dose often 102 µM), hits mostly inhibitors; 8.8% of 350,000 active; G9a H3K9 monomethylation, AlphaScreen, 2 h; Histone-lysine N-methyltransferase EHMT2 (Homo sapiens), Q96KQ7; also: nearly all actives have a fitted effect of over 75% in size
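Compounds were preincubated with 20 nM G9a for 15 min, after which biotinylated H3K9 peptide (500 nM) and SAM (20 uM) started a 2 h room-temperature reaction. Monomethylated product was quantified by antibody-based AlphaScreen chemiluminescence.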
PI5P4K alpha inh = qHTS for Inhibitors of phosphatidylinositol 5-phosphate 4-kinase (PI5P4K) | Phosphatidylinositol 5-phosphate 4-kinase type-2 alpha (Homo sapiens), P48426 | PI5P4Kalpha enzyme, ADP-Glo luminescence, 60 min; hits give low values | max response, % | 1.2% of 330,000 active; active = max response of -50% or lower; inconclusive = between -30% and -50%; inactive = -30% or higher; also: value at the top dose of about 77 µM
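Enzyme plus substrate dispensed, test compounds pinned in, then ATP (5 microM final) added. After 60 min at RT, ADP-Glo reagent 1 for 45 min and reagent 2 for 30 min preceded luminescence imaging.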
Numbers stand for hits; . = inactive; ? = inconclusive; / = no result shown; [ ] = remark or other dose. Hits are enriched below; roughly 11% of the tested compounds scored in any of these assays. Unless noted, calls follow the shape of the dose curve; as a rule, active = well fitted inhibition curve with a large enough effect; inconclusive = small, poorly fitted or top-dose-only effect; inactive = no such curve, though single readings can be large or run the other way.

SMILES | BAZ2B inh | HP1b chromo inh | JMJD2A Tudor | L3MBTL1 block | G9a inh | PI5P4K alpha inh
O=C(CSc1nnc(-c2ccncc2)n1-c1ccccc1)Nc1ccc(C(=O)O)cc1 | . | . | . | / | 50µM | ?
COc1ccccc1NC(=O)C1=C(C)Nc2nc(SC)nn2C1c1ccccc1Cl (stereo unspecified) | . | . | . | / | . | /
Cc1ccc(C(C)C)c(OCCNCc2ccccc2)c1 | ? | . | 28.2µM | . | / | .
Cc1cccc(/C=C/C(=O)c2ccc(NC3=NCCCS3)cc2)c1 | ? | . | 44.7µM | . | ? | .
CCS(=O)(=O)Nc1cccc(C2=NN(S(=O)(=O)c3ccccc3)C(c3ccco3)C2)c1 (stereo unspecified) | . | . | ? | / | ? | .
COc1ccc(N=Cc2c(OC)ccc3ccccc23)cc1 | / | . | . | / | / | .
COc1ccc(/C(O)=C2/C(=O)C(=O)N(c3ccccn3)C2c2ccc(OC)cc2)cc1 (stereo unspecified) | . | . | . | / | ? | .
Cn1c(=O)c(-c2cc(F)cc(F)c2)nc2cnc(N3CCNCC3)nc21 | / | / | / | / | .[0.501 µM] | /
COc1ccc(N2CCN(C(=O)c3ccc(Cn4nc(C)c([N+](=O)[O-])c4C)o3)CC2)cc1 | ? | . | . | / | 3.55µM | .
O=C(NCCc1ccc(Cl)cc1Cl)c1ccc2nc[nH]c2c1 | . | . | . | / | / | .
COc1ccc(Cn2nnnc2C(c2ccccn2)N2CCN(c3cc(Cl)ccc3C)CC2)cc1 (stereo unspecified) | ? | . | ? | . | 22.4µM | /
CCOC(=O)CC(NCc1ccc(OC)c(OCC)c1)c1ccc(C)cc1 (stereo unspecified) | . | . | 56µM | . | .[12.7 µM] | .
COc1cc(OC)c(OC)cc1/C=N/n1c(C)nc2ccccc2c1=O | . | . | . | . | . | .
Cc1cc(C)c(/C=C(\C#N)C(N)=S)c(C)c1 | . | . | . | . | 45µM | .
CN1CCN(c2ccc(NC(=S)NC(=O)c3cccc4ccccc34)cc2)CC1 | 35µM | ? | ? | / | 22µM | .
COc1cccc(/C(O)=C/c2nc3ccc(C(=O)NCCc4cccc(C)c4)cc3[nH]c2=O)c1 | . | . | . | . | ? | .
O=C(O)C1CSC2(c3ccc(F)cc3)CCC(=O)N12 (stereo unspecified) | . | . | . | . | 56µM | .
COc1ccc(/C=C2\C(=O)ON=C2c2ccccc2)cc1 | ? | . | 35µM | / | 40µM | -53
COc1cccc(C(=O)N2CCc3c([nH]c4ccccc34)C2c2ccc(SC)cc2)c1 (stereo unspecified) | . | . | ? | / | ? | /
Cc1nc(-c2ccc(S(=O)(=O)N3CCN(c4ccccc4F)CC3)cc2)co1 | . | . | ? | / | . | /
Oc1ccccc1/C=N/n1cnn(Cc2ccccc2Cl)c1=S | . | . | 18µM | . | 3.5µM | .
CCOC(=O)C1=NS(=O)(=O)NC(C)=C1 | / | . | 56.2µM | . | / | .
Cc1cccc(N2CCN(CCCNc3ncnc4onc(-c5ccc(F)cc5)c34)CC2C)c1 (stereo unspecified) | ? | . | ? | / | ? | /
CC(C)c1nc(N(C)S(C)(=O)=O)nc(-c2ccc(F)cc2)c1/C=C/C(O)CC(O)CC(=O)O (stereo unspecified) | / | / | / | / | .[2.33 µM] | /
Cc1cc(C)cc(NC(=O)C(=O)NCC(c2cccnc2)N2CCOCC2)c1 (stereo unspecified) | 79µM | . | . | / | . | /
SMILES | BAZ2B inh | HP1b chromo inh | JMJD2A Tudor | L3MBTL1 block | G9a inh | PI5P4K alpha inh
S=C(Nc1ccc2c(c1)OCCO2)Nc1ccc2c(c1)OCO2 | ? | . | . | . | 50µM | .
COC(=O)C1=C(C(=O)OC)SC2(S1)C(C(=O)OC)=C(C(=O)OC)SC1=C2c2cccc(C)c2NC1(C)C | ? | . | ? | / | 32µM | /
CCc1ccc(C2c3c(oc4ccc(F)cc4c3=O)C(=O)N2c2nc(C)c(C(=O)OC)s2)cc1 (stereo unspecified) | . | . | . | / | . | /
O=C(COC(=O)CCc1nc2ccccc2s1)NC(=O)NCc1ccco1 | 50µM | . | . | / | . | .
O=C(c1cc(Br)c(Br)s1)N1CCOCC1 | . | . | . | . | .[12.7 µM] | .
OCCNc1nc(-c2ccccc2)nc2ccccc12 | . | . | . | . | . | .
COc1ccc(/C=C2/SC(=S)N(CCC(=O)O)C2=O)cc1 | . | . | . | . | . | /
Cc1ccc(CNC(=O)CSc2nc(=O)[nH]c3c2CCCC3)cc1 | . | . | . | / | . | /
COc1cc(CNCc2cccc(OC)c2OC)cc(OC)c1 | . | ? | 25µM | .[2.29 µM] | .[0.501 µM] | .
COc1cc(CCc2ccccc2)c(C(=O)O)c(O)c1CC=C(C)C | / | . | . | / | / | .
Cc1oc(-c2ccc(Cl)cc2)nc1Cn1c(=O)cc(-c2ccccc2)c2c(C)nn(C)c21 | . | . | . | / | . | /
CCn1c(SCC(=O)Nc2ccccc2C(=O)OC)nnc1-c1ccc(N)cc1 | . | . | . | . | 44.7µM | /
Cc1cccc(CNC(=O)c2ccc(Cn3c(SCc4cccc(F)c4)nc4cccnc43)cc2)c1 | 11.2µM | ? | 4.47µM | / | 3.16µM | /
COC(=O)CCC(=O)OC1(C)C(=O)C2=CN(c3ccccc3)C(c3ccc(OC)cc3)=CC2=C(Br)C1=O (stereo unspecified) | / | . | ? | / | / | ?
COc1ccc(/C=C/C(=O)c2ccc[nH]2)c(OC)c1OC | . | . | . | . | . | .
Cc1ccc(OCCN2CCOCC2)cc1C | . | . | . | . | . | .
COc1ccc(C(=O)NNC2=NCCCCC2)cc1 | . | . | . | . | 32µM | .
CC(C)c1ccc(OCC(=O)Nc2c(C(=O)c3ccc(F)cc3)oc3ccccc23)cc1 | . | . | . | / | . | /
CC(=O)Nc1cccc(NC(=O)c2cc3c(=O)n4cccc(C)c4nc3n2C)c1 | . | . | . | / | . | /
O=C(NC(=S)NCc1ccccc1)c1ccccc1F | . | . | . | . | . | .
CN1CCN(C(c2ccccc2)c2ccccc2)CC1 | . | . | . | . | .[21.5 µM] | .
Cc1cccn2c(=O)c(/C=C(\C#N)S(=O)(=O)c3ccccc3)c(N3CCN(C)CC3)nc12 | . | . | . | . | ? | .
COc1ccccc1CNC(=O)c1cn(C)c(=O)c2cc(OC)c(OC)cc12 | . | . | 13µM | / | . | .
